Among all 4,800 compounds or so, about 410 (8.5%) showed an effect of 50% or more. The sample as a whole holds a higher share of strong results than the screen did.

This assay relates to Plasmodium falciparum. The assay is described as follows: Confirmatory screen in NF54 pLDH assay, in single point, at 2uM, 72h. The class given is functional, Erythrocyte. The settings on record: timepoint 72 hour.
Take `Fc1ccc(N2CC[C@H](CN3CCC(c4c[nH]c5ccccc45)(c4c[nH]c5ccccc45)CC3)C2)cc1`: the “% Inhibition” value was 102%. To `CN1C2CCC1CC(OC(=O)C1CCC(C(=O)OC3CC4CCC(C3)N4C)(c3ccccc3)c3ccccc31)C2` (stereo unspecified) belongs 63%; to `O[C@@H](CNCc1ccc2c(c1)CCO2)c1ccc(F)c(F)c1`, 74%. To `CN1CCC(N(C)c2ccccc2CNC[C@@H](O)c2cccc(Cl)c2)CC1` belongs 17%; to `CC(C)(C)c1ccc(CNC[C@H](O)c2ccc(F)cc2F)cc1`, 91%.

On to `CN1CCN(c2ccc(C(F)(F)F)cc2NCc2cnc[nH]2)CC1`, for which the “% Inhibition” value worked out at 92%.

As to `COc1ccc(CCNCc2ccc3[nH]cnc3c2)c(Cl)c1`, the “% Inhibition” value is 48%. To `CCN(C(C)=O)c1nc(CN2CC=C(c3c[nH]c4cc(F)ccc34)CC2)cs1` belongs 20%. With `CN(C)CC12CNCC1CN(c1ccnc3cc(Cl)ccc13)C2` (stereo unspecified) the figure was 97%.

Regarding `Oc1ccc(C2=CCN(Cc3cccc4[nH]ccc34)CC2)cc1`, the “% Inhibition” value came out at 38%.

As to `CCCOc1cncc(-c2ccc3c(c2)CNCC3)c1`, the “% Inhibition” value is given as 8%.

For the origin of these results see ChEMBL document CHEMBL5308541, “MAIP: An Open-Source Tool to Enrich High-Throughput Screening Output and Identify Novel, Druglike Molecules with Antimalarial Activity” (ACS Med Chem Lett, 2023).
